# In ChEMBL document CHEMBL1201862, “PubChem BioAssay data set” (2004):
# Screen size: about 400,000 compounds; about 2,100 (0.53%) were called active. Not shown: some 14% with an inconclusive outcome. No rule for the calls is given here. Only a selection was taken, and actives are over-represented in it overall.
# Biological target: Ataxin-2 (Homo sapiens) (UniProt Q99700)
# Assay: qHTS for Inhibitors of ATXN expression.
# Assay type: functional
# Ataxin-2 (Homo sapiens), sequence (Q99700 whole entry): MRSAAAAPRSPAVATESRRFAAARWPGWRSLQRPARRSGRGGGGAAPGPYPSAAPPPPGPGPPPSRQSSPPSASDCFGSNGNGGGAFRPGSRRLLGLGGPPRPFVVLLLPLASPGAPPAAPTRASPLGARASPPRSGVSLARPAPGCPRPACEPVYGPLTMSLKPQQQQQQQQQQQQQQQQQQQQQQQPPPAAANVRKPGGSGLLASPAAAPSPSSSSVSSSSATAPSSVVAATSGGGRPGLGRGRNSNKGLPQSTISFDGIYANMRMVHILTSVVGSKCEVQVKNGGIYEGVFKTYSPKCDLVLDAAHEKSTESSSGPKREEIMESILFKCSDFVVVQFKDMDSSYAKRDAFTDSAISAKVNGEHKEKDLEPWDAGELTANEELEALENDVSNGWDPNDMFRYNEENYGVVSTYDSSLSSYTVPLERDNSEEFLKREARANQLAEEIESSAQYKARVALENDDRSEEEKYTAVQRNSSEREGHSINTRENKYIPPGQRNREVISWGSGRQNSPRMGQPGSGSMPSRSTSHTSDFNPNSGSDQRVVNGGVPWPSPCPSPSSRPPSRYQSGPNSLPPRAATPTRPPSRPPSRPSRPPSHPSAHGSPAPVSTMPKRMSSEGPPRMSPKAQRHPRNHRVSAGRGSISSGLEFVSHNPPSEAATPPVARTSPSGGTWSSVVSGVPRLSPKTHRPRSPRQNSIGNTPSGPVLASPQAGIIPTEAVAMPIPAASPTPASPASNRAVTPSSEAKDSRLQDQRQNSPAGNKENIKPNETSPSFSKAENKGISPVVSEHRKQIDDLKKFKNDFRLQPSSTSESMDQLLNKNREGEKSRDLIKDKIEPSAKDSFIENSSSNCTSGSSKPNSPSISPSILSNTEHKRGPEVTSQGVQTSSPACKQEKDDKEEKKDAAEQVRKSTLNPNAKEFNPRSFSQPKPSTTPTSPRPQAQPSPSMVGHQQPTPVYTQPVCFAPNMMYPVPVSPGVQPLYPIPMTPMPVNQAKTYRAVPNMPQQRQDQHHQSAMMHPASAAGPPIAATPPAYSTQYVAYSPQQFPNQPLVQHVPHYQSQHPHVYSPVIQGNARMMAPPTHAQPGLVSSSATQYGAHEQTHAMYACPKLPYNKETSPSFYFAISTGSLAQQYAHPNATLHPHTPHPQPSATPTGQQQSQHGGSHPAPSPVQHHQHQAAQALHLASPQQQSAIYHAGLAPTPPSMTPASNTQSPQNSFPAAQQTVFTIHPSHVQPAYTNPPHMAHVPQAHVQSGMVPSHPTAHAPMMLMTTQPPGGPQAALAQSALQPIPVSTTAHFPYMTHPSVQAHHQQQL
row,SMILES,Potency
1,CCCCc1c(-c2ccc(Cl)cc2)ncn1CCc1ccccc1OC,39.8 µM (active)
2,COc1ccc(-c2csc(-c3cc4ccccc4oc3=N)n2)cc1,inactive
3,CCOC(=O)N1CCN(S(=O)(=O)c2ccc3c4c(cccc24)C(=O)N3)CC1,inactive
4,Cc1nn(-c2ccccc2)c(C)c1/C=N/NC(=O)CSc1nc2ccccc2c(=O)n1-c1ccc(Br)cc1,12.6 µM (active)
5,Cc1ccc(C(=O)OCn2ncc(Cl)c(Cl)c2=O)cc1,20 µM (active)
6,Cc1ccc(NC(=O)c2sc3nc(-c4ccc(F)cc4)ccc3c2N)cc1F,inactive
7,CCCCN(C)CC(O)Cn1cc(/C=C/C(=O)c2ccc(C)cc2)c2ccccc21 (stereo unspecified),inactive
8,CCOC(=O)CNC(=O)Cn1cnc2c(cnn2-c2ccc(C)cc2)c1=O,inactive
9,CSCCC(NC(=O)COc1ccccc1)C(=O)NCCOc1ccccc1 (stereo unspecified),inactive
10,Brc1cc(Br)c2nc(-c3ccc(N4CCOCC4)cc3)ccc2c1,inactive
11,COc1c(Br)cc(/C=N/n2c(S)nnc2-c2ccccc2)c(O)c1Br,inactive
12,O=C(N/N=C/c1ccc(N2CCOCC2)cc1)c1ccc(NS(=O)(=O)c2cccs2)cc1,inactive
13,COc1ccc(C2C=C(c3ccc(C)c(C)c3)Nc3ncnn32)c(OC)c1OC (stereo unspecified),inactive
14,CC(C)(C)c1ccc(C(=O)NCCn2c(N)c(C#N)c3nc4ccccc4nc32)cc1,inactive
15,O=C1[C@H](Oc2ccccc2)[C@@H](c2ccccc2)N1c1ccncc1,28.2 µM (active)
16,C=CCN1C(=O)[C@@H]2Cc3c([nH]c4ccccc34)C(c3cc(OC)c(OC)c(OC)c3)N2C1=S (stereo partly specified),inactive
17,NS(=O)(=O)c1ccc(S(=O)(=O)c2ccccc2)nc1,inactive
18,CCCCCCSc1cc(-c2nc3cnccn3c2NCCCC)ccc1OC,inactive
19,Clc1ccc(N2N=C(c3cccs3)CC2c2ccco2)cc1 (stereo unspecified),inactive
20,CC(C)c1ccc(C(=O)N2CCN(c3cnn(C)c(=O)c3Cl)CC2)cc1,inactive
21,CCCC(=O)NC1=C(Cl)C(=O)c2ccccc2C1=O,inactive
22,COC(=O)c1sc2nc3c(c(-c4cccs4)c2c1N)CCCC3,inactive
23,Cc1cccc(OCc2n(C)c3ccccc3[n+]2CC(=O)OC2CC(C)CCC2C(C)C)c1 (stereo unspecified),35.5 µM (active)

row,SMILES,Potency
1,O=C(NCc1cccs1)C(Cc1ccccc1)n1cccc1 (stereo unspecified),inactive
2,COc1ccc(/C=C2\Oc3cc(OCC(=O)N4CCC[C@H]4C(=O)O)ccc3C2=O)c(OC)c1,inactive
3,COc1ccc(CCNC(=O)c2ccc(-c3cccc([N+](=O)[O-])c3)o2)cc1OC,inactive
4,O=C(NNc1c2ccccc2nc2ccccc12)c1ccccc1O,35.5 µM (active)
5,Cc1cccn2c(=O)c3cc(C#N)c(=O)n(-c4nnc(SCc5ccc(F)cc5)s4)c3nc12,inactive
6,COc1ccccc1[C@H]1C(c2cccc(C)c2)=NN(c2ccccc2)[C@@H]1CO,inactive
7,CC(C)(C)[S+]([O-])N1Cc2cc(C(=O)NCc3ccc(Oc4ccccc4)cc3)nc(-c3cccc(-c4cc5ccccc5o4)c3)c2[C@H]1CCO (stereo partly specified),35.5 µM (active)
8,Cc1cccc(NC(=O)c2[nH]cnc2C(=O)NCCCCCNC(=O)OC(C)(C)C)c1,20 µM (active)
9,Cc1cccc(CS(=O)(=O)c2ncc(Cl)c(C(=O)NCc3ccccc3)n2)c1,31.6 µM (active)
10,COc1ccc2sc(-c3ccc(N(C)C)cc3)c(C#Cc3cncn3C)c2c1,inactive
11,COc1ccc(/C=C2\CCc3c2nc2ccccc2c3C(=O)O)cc1OC,inactive
12,C/C(=N\NC(=O)COc1ccccc1-c1ccccc1)c1ccccn1,6.7 µM (active)
13,COc1ccc(C2C3=C(CC(C)(C)CC3=O)N(C)C3=C2C(=O)CC(C)(C)C3)cc1,inactive
14,O=C1C=C(N(CCO)Cc2ccccc2)c2ccccc2C1=O,29.9 µM (active)
15,CCOC(=O)c1cnc2c(C)cc(Cl)cc2c1N1CCN(C)CC1,inactive
16,CCCn1nc(NC(=O)CC)c2cc3cccc(C)c3nc21,inactive
17,CC(=O)c1ccccc1NC(=O)COC(=O)CN1C(=O)C2CCCCC2C1=O (stereo unspecified),inactive
18,c1ccc(-c2cn3c(n2)CCc2ccc4cccnc4c2-3)cc1,39.8 µM (active)
19,O=c1cc(CN2CCN(S(=O)(=O)c3cccc(Cl)c3)CC2)c2ccc(O)cc2o1,inactive
20,Cc1sc2nc(C(C)C)nc(SCC(=O)N3CCN(C(=O)c4ccco4)CC3)c2c1C,39.8 µM (active)
21,CCOC(=O)c1c(C)nc2sc(C(=O)Nc3ccccc3)c(N)c2c1-c1ccc(OC)cc1,inactive
22,COc1ccccc1[C@@H]1C(c2cccc(Cl)c2)=NN(c2ccc(Br)cc2)[C@H]1C(=O)N1CCOC1=O,inactive
23,C=C(C(=O)c1ccccc1)C(c1ccccc1)C(C)C(=O)c1ccccc1 (stereo unspecified),31.6 µM (active)

row,SMILES,Potency
1,COC(=O)c1c(NC(=O)c2ccc(S(=O)(=O)N3CCCCC3C)cc2)sc2c1CCN(C(C)C)C2 (stereo unspecified),inactive
2,COc1cc(/C=C2\CC/C(=C\c3cc(OC)c(O)c(OC)c3)C2=O)cc(OC)c1O,28.2 µM (active)
3,O=C(C[n+]1ccccc1)NN=Cc1cc(Br)cc(Br)c1O,inactive
4,CCC(C)NC(=O)CN1C(=O)c2cccc3cccc1c23 (stereo unspecified),inactive
5,CCc1nc2c(OCCC3CCCCC3)cccn2c1N(C)C(=O)C1CC1,35.5 µM (active)
6,COc1ccc2nc(O)c(C(=O)O)cc2c1,inactive
7,CSCCC(NC(=O)COc1ccccc1)C(=O)N1CCCCCC1 (stereo unspecified),inactive
8,CCC(C)n1c(=N)c(C(=O)NC2CCCCC2)cc2c(=O)n3ccccc3nc21 (stereo unspecified),inactive
9,Nc1cccc2c1C(=O)N(C(=O)/C=C/c1ccc(F)cc1)C2=O,inactive
10,COC(=O)c1ccc(C2C(C#N)=C(N)Oc3cc(O)ccc32)cc1 (stereo unspecified),inactive
11,Nc1nnnn1/N=C/c1ccccc1O,inactive
12,Cc1cccc(CN2CCN(C(=O)CCl)CC2)c1,35.5 µM (active)
13,CC(C)N1C/C(=C/c2ccsc2)C(=O)/C(=C/c2ccsc2)C1,39.8 µM (active)
14,COc1ccc(Cl)cc1N(CC(=O)N(C)C)S(=O)(=O)c1ccc(C)c([N+](=O)[O-])c1,inactive
15,O=C1c2ccccc2-c2onc3ccc(Oc4ccccc4)c1c23,20 µM (active)
16,Cc1ccnc(NC(=O)c2ccccc2NC(=O)c2ccc(Cl)cc2Cl)c1,inactive
17,CCCOc1ccc(C(=O)C(CCC(CNCC)C(=O)c2ccc(OCCC)cc2)CNCC)cc1 (stereo unspecified),22.4 µM (active)
18,COc1c2c(c3c(c1OC)c(=O)c1ccccc1n3C)OCO2,inactive
19,CCCCc1cc(=O)oc2c(CN(C)C)c(O)ccc12,inactive
20,CCCSc1nsc(NC(=O)Nc2ccc(F)cc2F)n1,31.6 µM (active)
21,Cc1ccc(/C=N/n2c(S)nnc2-c2ccccn2)o1,inactive
22,Cc1ccc(C(=O)OCC(=O)NCCc2ccccc2)cc1C,inactive
23,CSc1ccc(CN(C)Cc2nc(O)c3ccccc3n2)cc1,inactive

row,SMILES,Potency
1,CCc1ccc(C2=CC(c3cc(Br)ccc3F)n3ncnc3N2)cc1 (stereo unspecified),inactive
2,CC1(C(=O)OCC(=O)Nc2cc(S(=O)(=O)N3CCOCC3)ccc2Cl)CC1(Cl)Cl (stereo unspecified),inactive
3,O=C(CN1C(=O)CSc2ccc(C(F)(F)F)cc21)Nc1ccccc1,inactive
4,CCN1CCN(c2nc3c(C)cccn3c(=O)c2/C=C(\C#N)C(=O)NC)CC1,inactive
5,Nc1cccc2c1C(=O)N(Cc1nnc(-c3ccccc3Br)o1)C2=O,inactive
6,N#CCC(=O)N/N=C/c1cc(-c2ccccc2)n(-c2ccc(Cl)cc2)c1-c1ccccc1,inactive
7,NC(=O)c1ccc(NC(=O)c2cc(S(=O)(=O)N3CCCCC3)ccc2N2CCOCC2)cc1,inactive
8,COc1ccc2nc3c(cc2c1)c(NC(=O)C1CCCO1)nn3CC(C)C (stereo unspecified),inactive
9,CC[C@]1(c2ccccc2OC)ON(c2ccccc2C(F)(F)F)C1=O,35.5 µM (active)
10,Cc1ccc(C(=O)OCC(=O)Nc2nc(-c3ccccc3)cs2)cc1NC(=O)c1ccco1,inactive
11,COCCn1c(SCC(=O)Nc2ccc(NC(C)=O)cc2)nc2ccccc2c1=O,inactive
12,CCc1ccc(NC(=O)COc2ccc(/C=C(/C#N)c3nc4ccccc4[nH]3)cc2OC)cc1,inactive
13,Cc1ccc(-c2nc3cnccn3c2Nc2c(C)cccc2C)o1,inactive
14,O=C(NCCO)Nc1ccc2nsnc2c1,inactive
15,CN1CCN(CC/C=C2/c3ccccc3Sc3ccc(S(=O)(=O)N(C)C)cc32)CC1,35.5 µM (active)
16,CC1Cc2ccccc2N1CC(=O)NC(=O)NC1CCCCC1 (stereo unspecified),inactive
17,CC1=C(C(=O)N2CCCCCC2)CC(CC(=O)NCCCCc2ccccc2)C(=O)N1Cc1ccccc1 (stereo unspecified),35.5 µM (active)
18,Cc1ccc2nc3c(cc2c1)c(NC(=O)c1ccco1)nn3CC(C)C,inactive
19,COc1cc2oc(=O)cc(-c3ccc(-c4ccc(N(C)C)cc4)cc3)c2c(OC)c1OC,inactive
20,O=C1C=CC(=O)N1c1ccc(OC(F)F)cc1,39.8 µM (active)
21,Cc1c(NS(=O)(=O)c2cc([N+](=O)[O-])ccc2Cl)c(=O)n(-c2ccccc2)n1C,inactive
22,S=C(NN=C(c1ccccc1)c1ccccn1)N(Cc1ccccn1)Cc1ccccn1,15.8 µM (active)
